High-throughput results (PubChem BioAssay)
Shown are actives, neighbours in structure and some others; about 3.5% of the full set was active somewhere.
Anthrax LF inh2: anthrax lethal factor protease inhibition; P15917; multiplex microsphere protease cleavage assay, LF; inhibition, % at 10 µM; actives 0.12% (n = 360,000); also: plate controls were buffer without enzyme for full effect and enzyme alone for no effect
Target sequence (P15917 whole entry, looked up): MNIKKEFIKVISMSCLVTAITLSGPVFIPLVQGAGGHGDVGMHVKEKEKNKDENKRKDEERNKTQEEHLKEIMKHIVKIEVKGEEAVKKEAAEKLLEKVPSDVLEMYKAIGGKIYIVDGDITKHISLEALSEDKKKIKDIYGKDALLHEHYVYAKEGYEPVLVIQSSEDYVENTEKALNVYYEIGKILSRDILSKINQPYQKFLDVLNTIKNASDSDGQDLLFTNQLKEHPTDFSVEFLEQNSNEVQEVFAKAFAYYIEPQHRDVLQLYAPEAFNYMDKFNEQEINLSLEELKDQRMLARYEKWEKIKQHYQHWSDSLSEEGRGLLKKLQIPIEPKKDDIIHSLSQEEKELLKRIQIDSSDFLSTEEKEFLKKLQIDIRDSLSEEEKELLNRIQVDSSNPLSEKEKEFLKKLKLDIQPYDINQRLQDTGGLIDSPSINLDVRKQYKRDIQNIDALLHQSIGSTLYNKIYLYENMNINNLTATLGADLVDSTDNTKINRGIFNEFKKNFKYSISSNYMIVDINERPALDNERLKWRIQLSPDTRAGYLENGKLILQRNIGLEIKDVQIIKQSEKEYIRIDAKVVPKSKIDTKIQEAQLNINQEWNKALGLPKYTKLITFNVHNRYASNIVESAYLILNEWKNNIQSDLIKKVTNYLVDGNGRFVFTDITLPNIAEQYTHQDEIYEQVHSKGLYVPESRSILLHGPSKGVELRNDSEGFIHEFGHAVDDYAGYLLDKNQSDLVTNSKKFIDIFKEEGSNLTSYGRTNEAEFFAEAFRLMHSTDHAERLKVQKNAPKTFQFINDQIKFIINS
BoNT A protease: BoNT A light chain protease inhibition; multiplex microsphere protease substrate cleavage, flow cytometry; inhibition, % at 10 µM; actives 0.17% (n = 360,000); also: plate controls were buffer without enzyme for full effect and enzyme alone for no effect
Bead autofluor: compound fluorescence in toxin protease inhibitor counterscreen | compound autofluorescence counterscreen, microsphere flow cytometry; hits give high values | fluorescence intensity (test concentration not listed) | AID 624483 | actives 3.1% (n = 360,000); in the data active = fluorescence intensity above about 16000; inconclusive = no clear call, values can overlap the other calls
BoNT F protease: BoNT F light chain protease inhibition; Multiplex microsphere protease cleavage assay, flow cytometry; inhibition, % at 10 µM; actives 0.22% (n = 360,000); AID 588497; in the data active = inhibition above about 35%, passing the limit was not always enough; inconclusive = no clear call, values can overlap the other calls; also: plate controls were buffer without enzyme for full effect and enzyme alone for no effect
* = called active by the depositor; ? = inconclusive. Rule as the data show it, unless noted: active = inhibition above about 30%; inconclusive = no clear call, values can overlap the other calls; inactive = below that.

SMILES | Anthrax LF inh2 | BoNT A protease | Bead autofluor | BoNT F protease
CCC(C)NC(=O)Nc1ccc2c(c1)N(C)C(=O)c1ccccc1S2 (stereo not drawn) | -1 | 0 | 16200* | 1
COc1ccccc1NC(=S)NCc1ccc2c(c1)cc(C)n2C | -75 | 33* | 2036 | -120
COc1cccc(C=NNc2nc3ccccc3s2)c1OC | -11 | 0 | 3553 | 1
Cc1ccc(S(=O)(=O)N2CCN(C(=O)COC(=O)COc3ccccc3)CC2)cc1 | -1 | 0 | 20093* | 2
Cc1ccc(C)c(NC(=O)CCc2nnc3ccc(NCc4ccco4)nn23)c1 | 0 | 1 | 5793 | 2
Cc1cc(-c2nc(C)c(C(=O)NN)s2)no1 | 3 | ? | 4632 | ?
CCc1cc(C(=O)NNC(=S)Nc2cc(C)ccc2C)cs1 | 1 | -1 | 23483* | 1
O=c1[nH]c2cccc(Cl)c2c2ccccc12 | -5 | 1 | 3623 | 1
CC1(c2ccc(OC(F)F)cc2)NC(=O)N(CC(=O)Nc2cccc(F)c2)C1=O (stereo not drawn) | 3 | -2 | 2966 | -9
O=C(CCc1ccccc1)n1nc(-c2ccccc2)nc1NCc1ccco1 | -5 | -3 | 23164* | -4
Cc1oc(-c2ccccc2F)nc1CN1CCC(C(=O)NCc2cccnc2)CC1 | -1 | 1 | 20391* | 1
COc1ccc(OC)c(-c2csc3nnc(SCC(=O)Nc4ccc(NC(C)=O)cc4)n23)c1 | -1 | -1 | 20934* | -3
Cc1ccc(NC(=O)c2sccc2SCc2cccc(C(F)(F)F)c2)cc1 | -5 | -7 | 22569* | -12
COc1cc(C2CC(=O)N(CC(=O)NCc3ccco3)c3ccccc3S2)cc(OC)c1OC (stereo not drawn) | -1 | -1 | 24105* | -2
O=C(CN1CCN(CCN2C(=O)c3cccc4cccc(c34)C2=O)CC1)c1ccc(F)cc1 | 6 | 5 | 22837* | 1
Cc1ccc(C(=O)CC(=O)c2cc(Cl)ccc2O)cc1 | -5 | -1 | 10212 | -1
CCN(CC)CC(C)OC(=O)c1cc(OC)c(OC)c(OC)c1 (stereo not drawn) | -1 | ? | 19405* | 4
CSc1ccccc1NC(=O)c1cnccn1 | -2 | ? | 16758* | -6
Cc1cccc(OC(C)C(=O)Nc2ccccc2C(=O)N2CCCCC2)c1 (stereo not drawn) | -1 | 4 | ? | -2
COc1ccc(CC(=O)Nc2ccc(F)c(Cl)c2)cc1S(=O)(=O)N1CCOCC1 | -6 | -1 | 6836 | -2
COc1ccc(C(=O)N2CCN(S(=O)(=O)c3ccc(Cl)cc3)CC2)cc1OC | 4 | 4 | 21574* | 8
CC(C)N(Cc1ccccc1)C(=O)CN1C(=O)c2ccccc2C1=O | -10 | 0 | 4105 | 7
c1ccc(-c2csc(-n3cnnn3)n2)cc1 | 0 | 2 | 21991* | 5
O=c1n(S(=O)(=O)c2cccc3cccnc23)c2ccccc2n1S(=O)(=O)c1cccc2cccnc12 | -1 | 7 | 20693* | 8
Cc1ccccc1-c1nc(S(=O)(=O)c2ccccc2)c(NCCN2CCOCC2)o1 | -11 | 0 | 2762 | 3
SMILES | Anthrax LF inh2 | BoNT A protease | Bead autofluor | BoNT F protease
O=C1c2ccccc2C(=O)N1OCc1ccccc1 | -2 | 0 | 9173 | 1
Cc1cc(=O)[nH]c(SCC(=O)Nc2ccccc2[N+](=O)[O-])n1 | -2 | -1 | 4196 | 0
COc1cc2ccccc2cc1C(=O)Nc1ccc(O)cc1 | 2 | 1 | 3040 | 3
CCCCc1c(-c2ccc(OC)cc2)ncn1CCc1ccccc1OC | -2 | 0 | 5716 | 2
COc1ccc(OCCN2C(=O)c3ccccc3C2=O)cc1 | -2 | 1 | 2165 | 4
F[B-](F)(F)c1cncc2ccccc12 | 2 | 0 | 2855 | -3
CCCCN(C)C(=O)c1oc2ccc(S(=O)(=O)N3CCCCCC3)cc2c1C | -10 | -1 | 23104* | -2
CCOC(=O)c1cc(NC(=O)C2C3CCC(O3)C2C(=O)O)cc(C(=O)OCC)c1 (stereo not drawn) | 2 | -1 | 23079* | 0
CCOC(=O)c1cc(-c2ccc(N)cc2)sc1N | -3 | 10 | 18171* | 2
Cc1cc(C)cc(-n2nc(C)cc2N)c1 | 0 | ? | 16680* | 0
Cc1nn(CCOc2ccccc2)c(=O)n1-c1ccc(F)cc1 | -5 | 1 | 16122 | 1
COc1ccc2c(c1)CCC1C2CCC2(C)C(O)C(=O)CC12 (stereo not drawn) | -2 | 0 | 3567 | -3
COc1ccc(N2CCN(c3oc(COc4ccccc4Cl)nc3C#N)CC2)cc1 | -10 | ? | 19893* | -1
Cc1cc(C)n(C(=O)Cn2nc(C(F)F)cc2C)n1 | -2 | 3 | 21933* | 4
CC1(CO)COC2(OC1)C(=O)Nc1ccccc12 (stereo not drawn) | 3 | 12 | ? | 2
CCCN(CC(=O)Nc1ccccc1OC)C(=O)Cn1c(=O)oc2ccccc21 | 1 | -2 | ? | 1
CCn1c(SCc2ccc(C#N)cc2)nnc1-c1ccc(S(=O)(=O)N2CCCCC2)cc1 | 5 | -2 | 4511 | 5
Cc1ccc(C(C(=O)NC(C)(C)C)N(CC2CCCO2)C(=O)Cn2nnc(-c3ccc(C)o3)n2)cc1 (stereo not drawn) | 0 | ? | 16426* | 1
NC(=O)CSc1nnc(-c2ccc(S(=O)(=O)N3CCCC3)cc2)n1Cc1ccco1 | 0 | 4 | 19668* | 3
CCOC(=O)N1CCN(C(=O)CCc2ccc(S(=O)(=O)NCCc3ccccc3)cc2)CC1 | -5 | 2 | 22791* | 5
Cc1c(C(=O)NCc2ccc3c(c2)OCCO3)sc(=O)n1Cc1ccc(S(=O)(=O)N(C)C)cc1 | 1 | 0 | 5599 | -4
O=C(c1ccc(Cl)cc1)c1cnc(Nc2ccccc2Cl)s1 | -1 | ? | 20938* | -7
Cc1ccc(OCCn2c(C)c(/C=N/n3cnnc3)c3ccccc32)cc1 | 8 | 2 | 3679 | ?
CCCCCCC(NC(=O)c1ccc(C)cc1)C(=O)O (stereo not drawn) | 0 | -1 | 3248 | 1
Cc1ccc2[nH]c(=O)c(-c3nc4ccccn4c3NCc3ccco3)cc2c1 | -1 | 0 | 16211* | -4
SMILES | Anthrax LF inh2 | BoNT A protease | Bead autofluor | BoNT F protease
CCN(CC)S(=O)(=O)c1cc(NC(=O)COC(=O)CCc2nc3ccccc3s2)ccc1C | -5 | ? | 22825* | -1
O=C(O)c1cccc(Sc2cc(Cl)ccc2C(=O)O)c1 | -3 | 0 | 3034 | -10
Cc1ccc(NC(=O)CCN2C(=O)C3CCCCC3C2=O)cc1[N+](=O)[O-] (stereo not drawn) | 0 | 0 | 5809 | 14
O=C(NCC(=O)N(c1ccccc1F)C(C(=O)NC1CCCC1)c1ccncc1)c1ccco1 (stereo not drawn) | -1 | -1 | 5171 | -2
CCc1c(C)[nH]n(-c2ccc(Oc3ccccc3)c(S(=O)(=O)O)c2)c1=O | -1 | ? | 22582* | -2
NC(=O)Cn1cc(C=C2C(=O)NC(=O)NC2=O)c2ccccc21 | 3 | -2 | 2839 | -4
Cn1c(=O)cc(OCC(=O)NCCCN2CCN(c3ccccc3F)CC2)c2ccccc21 | 0 | 4 | 20602* | 8
COc1cc(C(=O)NCCCN2CCCC2=O)cc(Br)c1OCc1ccccc1 | -1 | -2 | 6722 | -4
